About 83,000 compounds went through this panel and 20% of them were active in at least one assay; those are over-represented in the sample as a whole.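 Single-dose data. Exposure time 48 hours. Values below 10 considered active.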 Activity calls are given as the source filed them.
The compounds below were run on OVCAR-5 ovarian (assay: NCI-60 one-dose screen, 48 h (100 = growth as untreated, 0 = no growth, -100 = all killed)). Settings: 10 µM unless noted.
Protocol: Growth inhibition of the OVCAR-5 human tumor cell line is measured as a screen for anti-cancer activity. Cells are grown in 96 well plates and exposed to the test compound for 48 hours. Compounds are tested at a single concentration, which is 10^-5 M for most compounds. The reported endpoint is percent growth (GI% or GIPRCNT), where numbers from 0 - 100% represent growth inhibition, and numbers from -100% - 0 represent cell death. For example, a value of 40 represents 60% growth inhibition. A value of 0 means no net growth occurred over the course of the experiment. A value of -40 indicates 40% of cells at the beginning of the experiment died by the end of the experiment. A value of -100 means all cells are dead at the end of the experiment.
NCI-60 Human Tumor Cell Lines Screen was performed using the standard one-dose NCI protocol, which is described in more detail at https://dtp.cancer.gov/discovery_development/nci-60/default.htm.
Compounds with GIPRCNT values below 10 were considered active. Activity score was based on GIPRCNT using the following formula: […]
Score is 0 for GIPRCNT values of 100 or above, 50 for GIPRCNT values of 0, and 100 for GIPRCNT values of -100.

SMILES	growth
O=C1c2cccc3c(-c4ccc5c(c4)ncn5C4CCCCC4)ccc(c23)C(=O)N1c1nc2ccccc2s1	102% (inactive)
CC(C)(C)c1cc(C=O)cc(C(C)(C)C)c1O	108% (inactive)
Oc1ccc(C2c3ccccc3Oc3ccccc32)c2cccnc12	44.9% (inactive)
CC(=O)c1cc2c(N)c(C(=O)Nc3cccc4ccncc34)sc2nc1C	106% (inactive)
Cc1nn(-c2ccccc2)c(Cl)c1/C=C/C(=O)c1ccc(F)cc1	97.4% (inactive)
C=C1C(=O)O[C@H]2[C@H]1CC/C(C(=O)NCCCCCNC(=O)/C1=C/CC[C@@]3(C)O[C@H]3[C@H]3OC(=O)C(=C)[C@@H]3CC1)=C\CC[C@@]1(C)O[C@@H]21	93.9% (inactive)
C=C(C)[C@@H]1CC[C@]2(C(=O)N3CCN(C)CC3)CC[C@]3(C)[C@H](CC[C@@H]4[C@@]5(C)CC[C@H](OCCC#N)C(C)(C)[C@@H]5CC[C@]43C)[C@@H]12	129% (inactive)
O=C1/C=C/[C@@H](O)[C@@H]2C[C@@H](O)C[C@H]2/C=C/CCC[C@H](CCc2ccc3ncccc3c2)O1	27.5% (inactive)
N#CC(C(=O)/C(=N/NC(=O)c1ccccc1O)C(C#N)c1ccccc1)c1ccccc1 (stereo not given)	91.2% (inactive)
COc1ccc(/C=C/c2nc(Nc3ccc(S(=O)(=O)Nc4nc(C)cc(C)n4)cc3)c3ccccc3n2)cc1	74.9% (inactive)
CNC(=O)c1cncc(Cn2nc(C)c(NC(=O)c3ccc(COc4ccc(C(F)(F)F)cc4C)cc3)c2C)c1	98.1% (inactive)
COC(=O)C1=C(C(=O)ON)[C@@H]2C=C[C@@]1([C@@H](Cc1ccccc1)Nc1ccccc1)O2	89% (inactive)
C=C(C)[C@@H]1CC[C@]2(C(=O)N3CCN(C)CC3)CC[C@]3(C)[C@H](CC[C@@H]4[C@@]5(C)C/C(=C/c6cccnc6)C(=O)C(C)(C)[C@@H]5CC[C@]43C)[C@@H]12	100% (inactive)
C#CCNC(=O)[C@H](Cc1ccccc1)NC(=O)[C@]12CC[C@@H](C(=C)C)[C@@H]1[C@H]1CC[C@@H]3[C@@]4(C)CCC(=O)C(C)(C)[C@@H]4CC[C@@]3(C)[C@]1(C)CC2	87.1% (inactive)
CCCCNC(=O)Oc1ccc(/C(=C(\C)c2ccccc2)c2ccc(OCCN3CCCCC3)cc2)cc1	89.5% (inactive)
Cc1ccc(C(=O)/C(=C\c2ccc([N+](=O)[O-])cc2)S(=O)Cc2ccc(Cl)cc2)cc1 (stereo not given)	45.8% (inactive)
CCOC(=O)CC1CSC(N/N=C/c2ccc(-n3cccn3)cc2)=N1 (stereo not given)	115% (inactive)
CCCCCCCCCCCCCCCC[N+]1(C)CCN(SN2CC[N+](C)(CCCCCCCCCCCCCCCC)CC2)CC1	50% (inactive)
O=C1OC(Cc2ccccc2)C1c1ccccc1 (stereo not given)	98.9% (inactive)
O=C(Cc1ccccc1)NNc1nc(Cl)nc(N2CCN(C(c3ccccc3)c3ccccc3)CC2)n1	94.8% (inactive)

SMILES	growth
O=C(Nc1cccc(C2=NCCN2)c1)c1ccc(-c2ccc(C(=O)Nc3cccc(C4=NCCN4)c3)cc2)cc1	88.5% (inactive)
Nc1c(C(=O)Nc2cccc3cnccc23)sc2nc3c(cc12)CN(Cc1ccccc1)CC3	105% (inactive)
O=C1c2ccc3c4c(ccc(c24)C(=O)N1CCCNCc1ccccc1)C(=O)N(CCCNCc1ccccc1)C3=O	-20.6% (active)
C=C(C)[C@@H]1CC[C@]2(C(=O)N3CCN(C)CC3)CC[C@]3(C)[C@H](CC[C@@H]4[C@@]5(C)C/C(=C/c6ccncc6)C(=O)C(C)(C)[C@@H]5CC[C@]43C)[C@@H]12	88.8% (inactive)
N#Cc1c(-c2cccc([N+](=O)[O-])c2)nc(SCC(=O)c2ccc(Cl)cc2)[nH]c1=O	102% (inactive)
O=C(c1nnc(Nc2ccccc2Br)o1)c1c[nH]c2ccccc12	99.6% (inactive)
N#Cc1c(NCc2ccccc2I)sc2c1CCCCC2	96.3% (inactive)
Cn1cc(-c2nc(-c3c[nH]c4c(Cl)nccc34)cs2)c2cc(Br)ccc21	97.6% (inactive)
O=S(=O)(NCCCNc1nccc(-c2c(-c3cccc(F)c3)nc3sccn23)n1)c1cccc(F)c1	110% (inactive)
Cc1ccc(-c2nc3ccccn3c2/C=C2/C(=O)Nc3cc(Cl)ccc32)cc1	101% (inactive)
CCC(CC)NCC(C)(C)O	108% (inactive)
O=S(=O)(NCCNc1nccc(-c2c(-c3cccc(O)c3)nc3occn23)n1)c1cccc(F)c1	128% (inactive)
COc1cc(C2C3CC4CCCC[C@H]4N3[C@@]3(C(=O)Nc4cc(Cl)ccc43)C2C(=O)c2nc3ccccc3[nH]2)cc(OC)c1OC (stereo not given in full)	73.7% (inactive)
O=C(C[n+]1cccc2ccccc21)c1ccc(O)c(O)c1	88% (inactive)
Cc1ccc(S(=O)(=O)Nn2c3c(cc(-c4nc5ccccc5s4)c2=O)CCCCCC3)cc1	105% (inactive)
Clc1ccc(-c2ccc(CNCC3CCNCC3)o2)c(-c2ccccc2)c1	-90.6% (active)
OCc1cnc2ccccc2c1NC1CCCCCC1	100% (inactive)
COc1cc(C2=C(c3cn(C)c4ccccc34)COC2=O)cc(OC)c1OC	17.3% (inactive)
O=C(CCN1CCCC1)Nc1ccc2c(Nc3ccc(Br)cc3)c3ccccc3nc2c1	41.9% (inactive)
CCN(CC)CCn1c(=O)c2cc(OC)c(OC)cc2c2ccc3cc4c(cc3c21)OCO4	64.9% (inactive)
